In the supplement of paper PMC11732987, “Enantioselective OTUD7B fragment discovery through chemoproteomics screening and high-throughput optimisation” (Communications Chemistry, 2025):

Assays:
Experiment in all cases: log2 ratio of Biotin-Ahx-Ub-VS probe labelling (fragment/DMSO); higher = less target engagement (more negative = stronger competition), active = hit call of the paper (q ≤ 0.05, log2 ratio ≤ -1)
Conditions in all cases: compound concentration: 200 uM; treatment time: 3 h
USP42 = target: T1, USP42 (UniProt Q9H9J4)
T1 sequence (whole entry): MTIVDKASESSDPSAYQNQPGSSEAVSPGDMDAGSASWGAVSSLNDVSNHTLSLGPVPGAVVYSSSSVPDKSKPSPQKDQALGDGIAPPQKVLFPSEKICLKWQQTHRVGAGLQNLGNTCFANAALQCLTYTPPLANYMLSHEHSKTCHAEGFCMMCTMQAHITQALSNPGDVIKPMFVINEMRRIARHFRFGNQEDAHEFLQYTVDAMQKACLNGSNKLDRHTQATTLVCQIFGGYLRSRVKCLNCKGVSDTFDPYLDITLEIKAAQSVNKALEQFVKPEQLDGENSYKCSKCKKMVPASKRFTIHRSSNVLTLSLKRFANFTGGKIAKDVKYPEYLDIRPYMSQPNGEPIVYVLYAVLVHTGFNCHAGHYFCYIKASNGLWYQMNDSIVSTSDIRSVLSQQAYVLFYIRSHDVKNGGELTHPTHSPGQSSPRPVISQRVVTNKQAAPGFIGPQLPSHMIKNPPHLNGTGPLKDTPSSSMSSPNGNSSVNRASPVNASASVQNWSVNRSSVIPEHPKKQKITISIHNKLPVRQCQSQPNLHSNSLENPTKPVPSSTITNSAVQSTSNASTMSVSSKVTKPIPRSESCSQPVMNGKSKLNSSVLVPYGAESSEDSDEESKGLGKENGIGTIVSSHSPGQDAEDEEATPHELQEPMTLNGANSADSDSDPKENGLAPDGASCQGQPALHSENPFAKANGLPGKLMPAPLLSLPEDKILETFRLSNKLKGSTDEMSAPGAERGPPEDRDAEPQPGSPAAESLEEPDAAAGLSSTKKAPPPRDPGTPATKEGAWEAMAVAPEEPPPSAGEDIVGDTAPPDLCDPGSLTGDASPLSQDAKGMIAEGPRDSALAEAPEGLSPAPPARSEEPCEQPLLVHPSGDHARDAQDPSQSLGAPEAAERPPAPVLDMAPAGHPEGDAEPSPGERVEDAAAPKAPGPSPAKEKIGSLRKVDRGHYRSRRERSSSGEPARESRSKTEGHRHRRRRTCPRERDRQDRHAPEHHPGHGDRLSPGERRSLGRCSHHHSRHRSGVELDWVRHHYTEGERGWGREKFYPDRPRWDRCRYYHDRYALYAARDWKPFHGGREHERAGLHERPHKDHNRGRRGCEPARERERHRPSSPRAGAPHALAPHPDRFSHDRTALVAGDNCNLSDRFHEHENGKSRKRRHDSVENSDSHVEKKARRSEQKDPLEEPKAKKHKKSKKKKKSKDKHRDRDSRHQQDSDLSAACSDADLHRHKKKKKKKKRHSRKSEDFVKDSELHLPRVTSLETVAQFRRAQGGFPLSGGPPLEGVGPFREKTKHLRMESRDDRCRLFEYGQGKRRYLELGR
Summary of the method: (§1)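 Using Biotin-Ahx-Ub-VS at 0.5 µM final for 1 h, DUBs were labelled in HEK293T lysate (495 µg per sample) that had first been treated in triplicate with fragment at 200 µM or vehicle for 3 h. NeutrAvidin enrichment, LysC and trypsin digestion and diaPASEF LC-MS/MS followed. Spectronaut label-free quantities were global-median-normalised. Values are average log2 fragment/vehicle ratios by unpaired t-test, using proteins with ≥2 unique peptides.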

USP46 = USP46 (UniProt P62068)
USP46, sequence (P62068 whole entry): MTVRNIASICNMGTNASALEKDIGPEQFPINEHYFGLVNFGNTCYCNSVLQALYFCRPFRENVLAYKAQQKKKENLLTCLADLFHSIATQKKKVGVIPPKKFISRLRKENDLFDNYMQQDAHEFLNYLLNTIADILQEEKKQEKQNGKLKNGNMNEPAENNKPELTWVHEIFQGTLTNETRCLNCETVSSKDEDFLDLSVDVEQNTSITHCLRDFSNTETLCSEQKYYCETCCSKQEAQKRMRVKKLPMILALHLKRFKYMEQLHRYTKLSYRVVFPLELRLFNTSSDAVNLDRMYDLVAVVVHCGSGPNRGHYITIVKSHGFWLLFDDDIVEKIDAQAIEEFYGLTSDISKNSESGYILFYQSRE
Summary of the method: as §1

USP47 = target: T2, USP47 (UniProt Q96K76)
T2 sequence (whole entry): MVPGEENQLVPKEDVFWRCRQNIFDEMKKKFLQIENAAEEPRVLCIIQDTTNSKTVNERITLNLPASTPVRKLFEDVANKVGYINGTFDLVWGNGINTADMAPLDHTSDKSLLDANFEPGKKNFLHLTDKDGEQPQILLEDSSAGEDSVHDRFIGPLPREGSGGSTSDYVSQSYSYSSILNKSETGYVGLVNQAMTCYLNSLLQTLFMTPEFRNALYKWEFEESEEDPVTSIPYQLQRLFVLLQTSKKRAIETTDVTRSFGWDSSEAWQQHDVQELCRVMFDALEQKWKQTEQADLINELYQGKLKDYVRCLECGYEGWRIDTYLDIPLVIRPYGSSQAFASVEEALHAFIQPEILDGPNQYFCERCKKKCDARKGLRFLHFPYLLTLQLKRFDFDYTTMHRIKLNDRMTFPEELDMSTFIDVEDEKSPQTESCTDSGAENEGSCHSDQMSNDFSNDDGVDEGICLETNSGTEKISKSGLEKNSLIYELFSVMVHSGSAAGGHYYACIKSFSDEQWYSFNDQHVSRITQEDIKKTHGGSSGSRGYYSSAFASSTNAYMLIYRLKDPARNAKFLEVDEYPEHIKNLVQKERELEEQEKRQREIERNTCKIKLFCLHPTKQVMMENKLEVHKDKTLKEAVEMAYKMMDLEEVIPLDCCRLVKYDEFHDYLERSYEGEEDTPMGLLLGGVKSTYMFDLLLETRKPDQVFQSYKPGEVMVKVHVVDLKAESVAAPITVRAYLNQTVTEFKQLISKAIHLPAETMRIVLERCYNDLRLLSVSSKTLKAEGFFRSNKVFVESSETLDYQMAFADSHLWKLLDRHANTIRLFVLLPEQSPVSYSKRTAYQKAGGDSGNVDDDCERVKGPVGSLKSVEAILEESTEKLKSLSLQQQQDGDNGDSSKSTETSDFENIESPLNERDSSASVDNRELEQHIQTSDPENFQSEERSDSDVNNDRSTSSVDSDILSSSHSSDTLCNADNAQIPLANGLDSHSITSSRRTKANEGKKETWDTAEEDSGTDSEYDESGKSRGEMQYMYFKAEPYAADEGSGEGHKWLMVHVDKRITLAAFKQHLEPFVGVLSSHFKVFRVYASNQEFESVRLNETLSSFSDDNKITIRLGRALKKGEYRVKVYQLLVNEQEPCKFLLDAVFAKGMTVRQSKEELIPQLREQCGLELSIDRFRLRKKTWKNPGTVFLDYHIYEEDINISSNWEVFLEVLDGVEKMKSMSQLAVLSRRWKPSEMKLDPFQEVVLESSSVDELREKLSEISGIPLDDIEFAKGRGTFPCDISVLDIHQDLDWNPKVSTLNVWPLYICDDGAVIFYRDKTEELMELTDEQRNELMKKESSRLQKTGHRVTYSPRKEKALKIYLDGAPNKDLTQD
Summary of the method: as §1

USP48 = target: T3, USP48 (UniProt Q86UV5)
T3 sequence (whole entry): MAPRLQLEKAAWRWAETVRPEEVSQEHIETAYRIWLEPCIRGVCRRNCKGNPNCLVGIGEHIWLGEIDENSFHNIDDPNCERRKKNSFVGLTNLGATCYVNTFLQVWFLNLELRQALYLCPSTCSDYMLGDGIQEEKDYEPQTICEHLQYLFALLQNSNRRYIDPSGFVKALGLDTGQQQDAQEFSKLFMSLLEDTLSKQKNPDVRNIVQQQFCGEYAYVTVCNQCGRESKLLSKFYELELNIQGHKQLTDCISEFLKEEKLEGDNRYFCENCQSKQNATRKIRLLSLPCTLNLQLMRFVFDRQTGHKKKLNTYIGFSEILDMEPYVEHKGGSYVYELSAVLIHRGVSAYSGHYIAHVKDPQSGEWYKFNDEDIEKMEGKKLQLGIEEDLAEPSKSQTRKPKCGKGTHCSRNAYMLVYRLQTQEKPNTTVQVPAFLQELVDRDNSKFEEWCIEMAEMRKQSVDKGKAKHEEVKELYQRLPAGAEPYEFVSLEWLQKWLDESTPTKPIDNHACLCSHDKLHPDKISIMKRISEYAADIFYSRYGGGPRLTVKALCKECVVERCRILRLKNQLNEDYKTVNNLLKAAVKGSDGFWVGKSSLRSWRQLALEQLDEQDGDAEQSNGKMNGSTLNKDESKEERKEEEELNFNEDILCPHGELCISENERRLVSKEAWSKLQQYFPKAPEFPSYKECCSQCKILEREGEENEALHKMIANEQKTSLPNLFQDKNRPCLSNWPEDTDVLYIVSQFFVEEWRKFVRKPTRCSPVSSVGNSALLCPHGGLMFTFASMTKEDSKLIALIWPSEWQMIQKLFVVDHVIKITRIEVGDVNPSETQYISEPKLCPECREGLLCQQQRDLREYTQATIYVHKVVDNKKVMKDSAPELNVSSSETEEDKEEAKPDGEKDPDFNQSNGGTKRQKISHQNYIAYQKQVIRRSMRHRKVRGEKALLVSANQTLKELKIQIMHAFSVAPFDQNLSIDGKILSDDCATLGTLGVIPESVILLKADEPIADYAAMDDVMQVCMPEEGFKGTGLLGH
Summary of the method: as §1

USP5 = target: T4, USP5 (UniProt P45974)
T4 sequence (whole entry): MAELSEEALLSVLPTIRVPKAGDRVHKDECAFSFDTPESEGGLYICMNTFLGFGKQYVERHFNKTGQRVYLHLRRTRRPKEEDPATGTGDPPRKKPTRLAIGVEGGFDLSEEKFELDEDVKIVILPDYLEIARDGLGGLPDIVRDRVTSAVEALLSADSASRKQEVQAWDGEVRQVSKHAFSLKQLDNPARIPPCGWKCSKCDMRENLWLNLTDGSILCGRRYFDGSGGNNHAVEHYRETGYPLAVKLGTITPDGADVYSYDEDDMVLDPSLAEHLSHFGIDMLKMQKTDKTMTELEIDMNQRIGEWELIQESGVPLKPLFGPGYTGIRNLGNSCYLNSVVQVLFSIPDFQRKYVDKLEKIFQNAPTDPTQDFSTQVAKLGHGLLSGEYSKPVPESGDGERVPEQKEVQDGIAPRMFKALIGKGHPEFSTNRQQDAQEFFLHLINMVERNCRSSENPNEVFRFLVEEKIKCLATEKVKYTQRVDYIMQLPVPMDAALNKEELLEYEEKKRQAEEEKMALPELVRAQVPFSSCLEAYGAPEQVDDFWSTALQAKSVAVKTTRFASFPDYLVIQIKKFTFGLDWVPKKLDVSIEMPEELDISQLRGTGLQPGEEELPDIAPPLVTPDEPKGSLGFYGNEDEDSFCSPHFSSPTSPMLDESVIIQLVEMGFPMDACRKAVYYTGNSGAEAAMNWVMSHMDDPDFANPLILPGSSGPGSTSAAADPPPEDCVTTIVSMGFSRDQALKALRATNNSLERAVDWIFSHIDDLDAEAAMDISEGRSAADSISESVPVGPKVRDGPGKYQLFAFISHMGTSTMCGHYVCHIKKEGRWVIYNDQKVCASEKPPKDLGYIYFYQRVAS
Summary of the method: as §1

USP54 = USP54 (UniProt Q70EL1)
USP54, sequence (Q70EL1 whole entry): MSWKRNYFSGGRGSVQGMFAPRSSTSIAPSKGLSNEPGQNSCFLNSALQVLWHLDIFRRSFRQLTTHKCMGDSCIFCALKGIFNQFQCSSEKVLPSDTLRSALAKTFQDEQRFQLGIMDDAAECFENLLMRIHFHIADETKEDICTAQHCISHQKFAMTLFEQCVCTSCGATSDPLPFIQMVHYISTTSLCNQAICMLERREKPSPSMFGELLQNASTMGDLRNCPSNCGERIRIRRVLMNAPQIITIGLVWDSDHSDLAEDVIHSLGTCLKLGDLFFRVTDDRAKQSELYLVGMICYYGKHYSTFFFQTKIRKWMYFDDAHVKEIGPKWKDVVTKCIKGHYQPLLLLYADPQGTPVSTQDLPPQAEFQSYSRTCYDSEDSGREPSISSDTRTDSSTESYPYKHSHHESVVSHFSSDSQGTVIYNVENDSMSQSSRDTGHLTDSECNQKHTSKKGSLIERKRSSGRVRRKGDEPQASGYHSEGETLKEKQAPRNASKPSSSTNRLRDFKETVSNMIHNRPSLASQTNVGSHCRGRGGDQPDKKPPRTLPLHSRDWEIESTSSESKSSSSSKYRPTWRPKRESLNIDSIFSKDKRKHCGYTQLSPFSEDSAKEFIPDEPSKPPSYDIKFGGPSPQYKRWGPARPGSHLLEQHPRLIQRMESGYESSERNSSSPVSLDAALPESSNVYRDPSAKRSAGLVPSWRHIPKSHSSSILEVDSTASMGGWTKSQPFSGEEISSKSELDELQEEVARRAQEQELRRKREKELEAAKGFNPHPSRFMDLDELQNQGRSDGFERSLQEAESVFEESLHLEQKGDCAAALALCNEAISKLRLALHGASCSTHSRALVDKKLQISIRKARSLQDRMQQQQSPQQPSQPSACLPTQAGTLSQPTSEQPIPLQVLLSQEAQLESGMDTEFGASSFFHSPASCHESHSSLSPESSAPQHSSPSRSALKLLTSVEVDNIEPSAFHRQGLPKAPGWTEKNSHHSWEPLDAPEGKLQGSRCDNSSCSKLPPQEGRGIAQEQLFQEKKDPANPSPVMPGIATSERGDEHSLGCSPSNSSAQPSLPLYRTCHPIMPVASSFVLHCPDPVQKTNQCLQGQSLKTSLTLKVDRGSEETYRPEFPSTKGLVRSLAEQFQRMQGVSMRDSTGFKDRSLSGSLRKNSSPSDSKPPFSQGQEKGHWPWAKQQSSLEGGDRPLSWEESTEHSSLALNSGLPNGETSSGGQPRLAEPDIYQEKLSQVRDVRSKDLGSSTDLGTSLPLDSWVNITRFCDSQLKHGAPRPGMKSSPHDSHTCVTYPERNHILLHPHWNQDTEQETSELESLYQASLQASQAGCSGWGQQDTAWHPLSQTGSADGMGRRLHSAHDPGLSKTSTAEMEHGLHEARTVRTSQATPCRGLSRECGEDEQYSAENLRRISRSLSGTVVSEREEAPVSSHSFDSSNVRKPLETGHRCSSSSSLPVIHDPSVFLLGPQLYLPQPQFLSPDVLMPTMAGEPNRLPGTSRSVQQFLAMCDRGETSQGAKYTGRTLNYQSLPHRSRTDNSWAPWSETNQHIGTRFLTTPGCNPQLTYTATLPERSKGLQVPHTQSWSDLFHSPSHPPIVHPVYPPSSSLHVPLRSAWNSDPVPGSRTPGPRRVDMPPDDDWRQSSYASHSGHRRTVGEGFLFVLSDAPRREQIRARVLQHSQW
Summary of the method: as §1

USP7 = USP7 (UniProt Q93009)
USP7, sequence (Q93009 whole entry, looked up): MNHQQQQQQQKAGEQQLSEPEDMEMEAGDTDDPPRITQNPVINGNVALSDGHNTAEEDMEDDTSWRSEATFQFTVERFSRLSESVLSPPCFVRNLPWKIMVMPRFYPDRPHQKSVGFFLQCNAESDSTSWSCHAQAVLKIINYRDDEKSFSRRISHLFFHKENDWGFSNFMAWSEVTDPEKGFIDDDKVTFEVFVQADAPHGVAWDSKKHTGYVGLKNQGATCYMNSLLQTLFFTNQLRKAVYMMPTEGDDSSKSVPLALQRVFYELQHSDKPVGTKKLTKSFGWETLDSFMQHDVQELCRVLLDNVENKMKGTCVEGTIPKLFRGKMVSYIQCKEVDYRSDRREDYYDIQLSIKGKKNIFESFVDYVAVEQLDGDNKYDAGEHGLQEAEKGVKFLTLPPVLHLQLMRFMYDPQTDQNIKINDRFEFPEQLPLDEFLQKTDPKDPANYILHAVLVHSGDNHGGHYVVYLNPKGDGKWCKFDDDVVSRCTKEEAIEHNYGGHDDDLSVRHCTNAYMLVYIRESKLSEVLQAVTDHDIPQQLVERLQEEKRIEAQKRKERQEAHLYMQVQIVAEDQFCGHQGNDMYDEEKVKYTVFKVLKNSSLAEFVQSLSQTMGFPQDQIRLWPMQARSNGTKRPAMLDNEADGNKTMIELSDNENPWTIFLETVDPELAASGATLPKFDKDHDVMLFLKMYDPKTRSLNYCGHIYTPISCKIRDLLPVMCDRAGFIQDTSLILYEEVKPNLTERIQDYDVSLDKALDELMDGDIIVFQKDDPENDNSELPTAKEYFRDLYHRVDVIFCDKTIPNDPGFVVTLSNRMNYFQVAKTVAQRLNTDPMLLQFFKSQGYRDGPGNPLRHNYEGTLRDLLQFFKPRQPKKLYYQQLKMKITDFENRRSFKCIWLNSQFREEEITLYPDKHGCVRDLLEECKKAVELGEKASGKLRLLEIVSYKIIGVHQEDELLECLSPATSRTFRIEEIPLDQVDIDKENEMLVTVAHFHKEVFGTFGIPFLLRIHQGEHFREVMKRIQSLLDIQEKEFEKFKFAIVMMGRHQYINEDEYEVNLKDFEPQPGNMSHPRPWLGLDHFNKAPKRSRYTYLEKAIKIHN
Summary of the method: as §1

USP8 = target: T5, USP8 (UniProt P40818)
T5 sequence (whole entry): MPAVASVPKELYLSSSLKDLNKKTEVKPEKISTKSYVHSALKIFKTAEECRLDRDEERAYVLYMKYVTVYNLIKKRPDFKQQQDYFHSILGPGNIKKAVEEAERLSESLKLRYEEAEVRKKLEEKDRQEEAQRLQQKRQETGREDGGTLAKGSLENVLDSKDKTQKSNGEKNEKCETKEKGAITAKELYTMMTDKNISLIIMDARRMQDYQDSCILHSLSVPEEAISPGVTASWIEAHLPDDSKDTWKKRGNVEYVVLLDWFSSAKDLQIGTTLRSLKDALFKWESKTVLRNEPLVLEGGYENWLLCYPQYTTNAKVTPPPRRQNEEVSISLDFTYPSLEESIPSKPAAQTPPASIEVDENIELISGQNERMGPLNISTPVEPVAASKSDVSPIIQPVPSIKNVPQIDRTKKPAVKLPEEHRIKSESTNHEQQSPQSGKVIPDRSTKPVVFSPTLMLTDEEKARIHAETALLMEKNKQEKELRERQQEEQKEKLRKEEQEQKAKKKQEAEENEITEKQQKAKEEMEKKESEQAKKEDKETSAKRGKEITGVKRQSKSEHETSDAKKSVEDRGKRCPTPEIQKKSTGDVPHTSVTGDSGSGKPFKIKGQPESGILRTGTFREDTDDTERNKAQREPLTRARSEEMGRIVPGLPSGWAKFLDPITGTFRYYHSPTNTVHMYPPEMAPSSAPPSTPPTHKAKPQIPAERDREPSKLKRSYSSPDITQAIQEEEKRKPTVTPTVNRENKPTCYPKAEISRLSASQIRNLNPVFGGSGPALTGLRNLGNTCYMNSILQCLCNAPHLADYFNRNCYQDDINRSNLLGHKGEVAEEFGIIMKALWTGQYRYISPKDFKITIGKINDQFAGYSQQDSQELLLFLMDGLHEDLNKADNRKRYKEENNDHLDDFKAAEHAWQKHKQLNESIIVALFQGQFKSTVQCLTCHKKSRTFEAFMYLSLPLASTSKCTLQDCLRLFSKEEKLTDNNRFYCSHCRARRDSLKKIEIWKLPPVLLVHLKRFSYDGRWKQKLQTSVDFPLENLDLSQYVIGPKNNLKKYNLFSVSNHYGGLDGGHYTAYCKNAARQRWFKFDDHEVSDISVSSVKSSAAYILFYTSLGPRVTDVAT
Summary of the method: as §1

Measured: log2 ratio of Biotin-Ahx-Ub-VS probe labelling

Cc1nc(CC2CCN(C(=O)CCl)CC2)no1
inactive: USP42 0.631 | USP46 -0.332 | USP47 -0.726 | USP48 -0.576 | USP5 -0.492 | USP54 0.803 | USP7 -0.904 | USP8 -0.755
